This is a sample that favours compounds with a hit; in the whole collection about 6.3% have one here.
HepG2 tox: qHTS for Inhibitors of TGF-b: Cytotox Counterscreen; HepG2 CAGA-GFP viability, ATP luminescence, 18 h; 0.76% of 410,000 active; Potency, µM (top dose mostly 46.1 µM), for the others: at the highest dose activity change, negative = cytotoxicity, hits mostly cytotoxic
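CellTiter-Glo luminescence gave cytotoxicity after 18 hours at 37 degrees C. The cells were HepG2 CAGA-GFP in 1% FBS DMEM, stimulated with 500 pg/mL TGF-beta after compound addition. %Activity was normalised to no-cell wells (complete cell-killing) and DMSO (no toxicity), and curves were fitted and classified.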
RORg inh: qHTS for inhibitors of ROR gamma transcriptional activity. Nuclear receptor ROR-gamma (Mus musculus), P51450. Potency, µM (top dose mostly 53.6 µM), without a hit: top-dose activity change, negative = inhibition, usual class: inhibitors. Drosophila S2 Gal4-RORgamma UAS-luciferase reporter, 20 h. 5.4% of 310,000 active; further: on the % scale 0 is the no-effect control and ±100 the full control effect; nearly all actives have a fitted effect of over 60% in size
Target sequence (P51450 whole entry, looked up, the tested form may be a part): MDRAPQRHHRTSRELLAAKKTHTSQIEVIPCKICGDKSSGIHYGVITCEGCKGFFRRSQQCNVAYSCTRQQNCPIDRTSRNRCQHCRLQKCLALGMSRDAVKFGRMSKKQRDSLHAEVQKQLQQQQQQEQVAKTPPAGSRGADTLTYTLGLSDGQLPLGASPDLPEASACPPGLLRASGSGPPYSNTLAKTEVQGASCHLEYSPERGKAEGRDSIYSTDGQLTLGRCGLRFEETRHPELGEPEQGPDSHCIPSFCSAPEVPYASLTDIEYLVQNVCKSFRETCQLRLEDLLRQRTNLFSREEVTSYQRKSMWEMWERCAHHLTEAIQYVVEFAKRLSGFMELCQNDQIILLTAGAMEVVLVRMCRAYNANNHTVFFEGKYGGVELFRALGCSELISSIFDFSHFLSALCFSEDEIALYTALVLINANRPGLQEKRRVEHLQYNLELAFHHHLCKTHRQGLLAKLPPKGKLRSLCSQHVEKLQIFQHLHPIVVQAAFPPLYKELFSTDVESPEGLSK
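Using a luciferase readout, inhibitors were identified by reduced reporter activity in Drosophila cells coexpressing a copper-inducible Gal4–ROR gamma fusion and UAS-driven Photinus luciferase, incubated 20 hr after 700 uM copper sulfate.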
Gal4-VP16 FLuc: VP16 counterscreen qHTS for inhibitors of ROR gamma transcriptional activity; Drosophila S2 Gal4-VP16 UAS-luciferase, luminescence, 20 h; Potency, µM (series often up to 53.6 µM), inactives show at the highest dose activity, negative = inhibition, hits mostly inhibitors; 3.5% of 310,000 active; AID 2546, 2010;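 further: Gal4-VP16 expression switched on by copper sulfate through the metallothionein promoter; on the % scale 0 is the no-effect control and ±100 the full control effect; nearly all actives have a fitted effect of over 50% in size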
TGFb SMAD3 inh: qHTS for Inhibitors of TGF-b. Potency, µM (series often up to 46.1 µM), for inactives: at the highest dose activity, negative = inhibition, most hits filed as inhibitors. AID 588855, 2011. 1.2% of 410,000 active. HepG2 CAGA-GFP TGF-b/SMAD3 reporter, GFP fluorescence, 18 h; TGF-beta stimulated, 500 pg/mL final; further: on the % scale 0 is the no-effect control and ±100 the full control effect; nearly all actives have a fitted effect of over 65% in size
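GFP signal (ex488/em500-530) from TGF-beta-stimulated HEPG2 CAGA-GFP cells, 500 pg/mL final, 18 h at 37 degrees C in DMEM plus 1% FBS, normalized to unstimulated and DMSO-stimulated controls.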
S2 tox: Viability Counterscreen for Primary qHTS for Inhibitors of ATXN expression; S2 cells (HEK-293 line with an ATXN2-luciferase reporter) viability, CellTiter-Fluor protease fluorescence, 24 h; Potency, µM (titrated, usually from 56.7 µM), usual class: cytotoxic; 0.49% of 400,000 active; AID 651635, 2014; further: nearly all actives have a fitted effect of over 40% in size
ATXN2 expr inh: Primary qHTS for Inhibitors of ATXN expression; HEK-293 ATXN2-luciferase reporter, luminescence, 24 h; Potency, µM (series often up to 57 µM), inactives show at the highest dose activity change, negative = inhibition, actives largely listed as inhibitors; 0.72% of 360,000 active; further: on the % scale 0 is the no-effect control and ±100 the full control effect; nearly all actives have a fitted effect of over 55% in size
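qHTS (up to 57 uM final) was run with 24 h compound exposure of reporter cells at 37 °C. Each well was multiplexed: SteadyGlo luminescence measured ATXN2-luciferase expression after a fluorogenic Gly-Phe-AFC viability readout (25 uM final).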
* = called active by the depositor; [ ] = dose if it differs, or a comment. The call rests on the fitted dose curve; in most records, active means well fitted curve in the direction sought with a large enough effect; inconclusive means small, poorly fitted or top-dose-only effect, or another doubt; inactive means no such curve, though single readings can be large; an effect the other way counts as inactive or inconclusive. Potency means the concentration at half of the fitted maximal effect.

Cn1nnnc1Sc1ncnc2scc(-c3ccsc3)c12 was read as HepG2 tox -78%, TGFb SMAD3 inh 13µM*, S2 tox inconclusive and ATXN2 expr inh 14µM*.
COc1ccccc1CNC(=O)CCC1N=C2c3ccccc3N=C(SCc3ccc(C)cc3)N2C1=O (centres undefined) was read as HepG2 tox -31% and TGFb SMAD3 inh inconclusive.
CCCOc1ccc(C(=O)NC(=S)Nc2nc3ccccc3s2)cc1 was read as HepG2 tox -7%, RORg inh 0.79µM*, Gal4-VP16 FLuc inconclusive, TGFb SMAD3 inh -17%, S2 tox inactive and ATXN2 expr inh 35%.
Cc1ccc(S(=O)(=O)N2CCCCC2)cc1NC(=O)Cn1ccsc1=N was read as HepG2 tox 10%, RORg inh 31%, Gal4-VP16 FLuc 1%, TGFb SMAD3 inh 9%, S2 tox inactive and ATXN2 expr inh -16%.
`COC(=O)N1CCC2(CCN(C(=O)NC(C)C)CC2)CC1` gave RORg inh 6% and Gal4-VP16 FLuc 5%.
For C=CCNC(=S)NNC(=O)c1cc(C)nc2ccccc12 the results were HepG2 tox 4%, RORg inh -43%, Gal4-VP16 FLuc -6%, TGFb SMAD3 inh -10%, S2 tox inactive and ATXN2 expr inh 0%.
Screening CN(C)S(=O)(=O)c1cccc(NC(=S)N/N=C/C(c2ccccc2)c2ccccc2)c1 returned HepG2 tox 7%, RORg inh 3.5µM*, Gal4-VP16 FLuc 5µM*, TGFb SMAD3 inh 4%, S2 tox inactive and ATXN2 expr inh 5%.
Cc1ccc(-c2nc3cc(N)ccc3o2)c(C)c1 was read as HepG2 tox 6%, RORg inh 11µM*, Gal4-VP16 FLuc -23%, TGFb SMAD3 inh -11%, S2 tox inactive and ATXN2 expr inh 11%.
Screening Cc1ccc(/C=N/NC(=O)Cc2cccs2)o1 returned HepG2 tox -45%, RORg inh inconclusive, Gal4-VP16 FLuc 35µM*, TGFb SMAD3 inh inconclusive, S2 tox inactive and ATXN2 expr inh 4%.
`CCN1CCC2(CC1)N=C(c1ccc(F)cc1)C(=S)N2` gave HepG2 tox 2%, RORg inh 13µM*, Gal4-VP16 FLuc -4%, TGFb SMAD3 inh -23%, S2 tox inactive and ATXN2 expr inh -10%[11.3 µM].
`CC1(C)CCC(=NNC(N)=S)CC1` gave HepG2 tox -40%, TGFb SMAD3 inh inconclusive, S2 tox inconclusive and ATXN2 expr inh -34%.
CCC(C)C1NC(=S)N(C2CCCCC2)C1=O (centres undefined) was read as HepG2 tox -5%, RORg inh 6.3µM*, Gal4-VP16 FLuc 11µM*, TGFb SMAD3 inh inconclusive, S2 tox inactive and ATXN2 expr inh 5%.
O=C(Nc1ccc(C(F)(F)F)cc1)c1cc(S(=O)(=O)NCC2COc3ccccc3O2)ccc1F (centres undefined) was read as HepG2 tox 18µM*, RORg inh -21%, Gal4-VP16 FLuc inconclusive, TGFb SMAD3 inh -1%, S2 tox inactive and ATXN2 expr inh -17%.
COc1cccc(/C=N/NC(=O)N/N=C/c2cccc(OC)c2O)c1O was read as HepG2 tox -11%, RORg inh -23%, Gal4-VP16 FLuc 4%, TGFb SMAD3 inh -10%, S2 tox inactive and ATXN2 expr inh inconclusive.
Screening CC(C)(C)CC(C)(C)N=C1Nc2ccc([N+](=O)[O-])cc2N[C@]12C[C@H]1CCCC(=O)N3CC[C@@H](C2)[C@@H]13 returned HepG2 tox -27% and TGFb SMAD3 inh inconclusive.
`O=C(NCCO)c1ccc2c3n(nc2c1)-c1ccccc1CO3` gave HepG2 tox -40%, RORg inh 4.5µM*, Gal4-VP16 FLuc inconclusive, TGFb SMAD3 inh 2%, S2 tox inactive and ATXN2 expr inh 10%.
`C[C@@H]1[C@H](O)[C@@H](C)C=CC=CC=CC=CC=CC=CC=C[C@H](O[C@@H]2O[C@H](C)[C@H](O)[C@H](N)[C@@H]2O)C[C@@H]2O[C@](O)(C[C@@H](O)C[C@@H](O)[C@H](O)CC[C@@H](O)C[C@@H](O)CC(=O)O[C@H]1C)C[C@H](O)[C@@H]2C(=O)O` gave ATXN2 expr inh 34%.
`Cc1ccc(Cl)cc1NC(=O)CCCn1c(=O)c2cccn2c2ccccc21` gave HepG2 tox -37% and TGFb SMAD3 inh 0%.
O=C(c1ccccc1-n1cccn1)N1CCOc2c(cc(-c3ncc(C(F)(F)F)cc3Cl)cc2OCC2CCCO2)C1 (centres undefined) was read as S2 tox inactive.
For O=C(O)c1ccc(NCc2ccc3c(c2)OCO3)cc1 the results were HepG2 tox 5%, RORg inh 4µM*, Gal4-VP16 FLuc 1.3µM*, TGFb SMAD3 inh 3%, S2 tox inactive and ATXN2 expr inh 4%.
For CCCCCC(=O)NNC(=S)NC(=O)c1ccc([N+](=O)[O-])cc1 the results were HepG2 tox -9%, RORg inh 2.8µM*, Gal4-VP16 FLuc 6.3µM*, TGFb SMAD3 inh -3%, S2 tox inactive and ATXN2 expr inh -7%.
For CCC(=O)NC(c1cccs1)c1cc([N+](=O)[O-])c2cccnc2c1O (centres undefined) the results were HepG2 tox -47%, RORg inh 3.2µM*, Gal4-VP16 FLuc 5µM*, TGFb SMAD3 inh inconclusive, S2 tox inconclusive and ATXN2 expr inh inconclusive.
CCOC(=O)c1ccc(NC(=O)CSc2nc(=O)n3cccc(C)c3n2)cc1 was read as HepG2 tox 0%, TGFb SMAD3 inh -18%, S2 tox inactive and ATXN2 expr inh 3%.
Screening Cc1cccc2nc(Cn3c(=O)n(-c4ccccc4)c(=O)c4c5c(sc43)CCC5)cc(=O)n12 returned HepG2 tox 5%, TGFb SMAD3 inh 2%, S2 tox inactive and ATXN2 expr inh 7%.
`O=C1c2ccccc2NC(c2ccccc2O)N1Cc1ccco1` (centres undefined) gave HepG2 tox 5% and TGFb SMAD3 inh -8%.
For FC(F)(F)c1ccccc1-c1cc(N2CCNCC2)ncn1 the results were RORg inh -7% and Gal4-VP16 FLuc -7%.
Screening CN(C)S(=O)(=O)c1ccc(-c2cn3ccccc3n2)cc1 returned HepG2 tox -32%, RORg inh 34%, Gal4-VP16 FLuc 18µM*, TGFb SMAD3 inh 3%, S2 tox inactive and ATXN2 expr inh 12%.
